Our source for the outcome and AC50 values is PubChem BioAssay (EPA / NIEHS).

Activity calls are given as the source filed them. How the source made its calls: active means hit-call score of the fitted dose curve at least 0.9, where 1 is the maximum; inactive means score below 0.9.

By AC50 is commonly meant the concentration giving half of the maximal activity seen.

What all share (details): mRNA level, 48 h; actives raise or lower the signal
Read-out in test [1]: Cytochrome P450 (CYP24A1), CYP24A1 (gene 1591)
In words: LTEA_HepaRG_CYP24A1: Life Technologies and Expression Analysis (LTEA) Assay for Cytochrome P450 (CYP24A1) using HepaRG (AID 2283478). An outline of the steps:
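qRT-PCR read-out: CYP24A1 transcript levels normalized to three housekeeping genes, bidirectional curve fits against 0.5% DMSO baseline. Human HepaRG cells treated 48 h with chemicals at eight concentrations from 100 uM in half-log steps.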

Read-out in test [2]: Cytochrome P450 (CYP1A2), CYP1A2 (gene 1544)
In words: LTEA_HepaRG_CYP1A2: Life Technologies and Expression Analysis (LTEA) Assay for Cytochrome P450 (CYP1A2) using HepaRG (AID 2283479). An outline of the steps:
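HepaRG, 48 h exposure, top 100 uM, half-log 8-pt, 0.5% DMSO vehicle, duplicates. Readout: TaqMan qRT-PCR of CYP1A2 mRNA, housekeeping-normalized (ACTB/GAPDH/POLR2A). Gain/loss fit relative to DMSO baseline.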

Read-out in test [3]: cysteine-aspartic acid protease (CASP8), CASP8 (gene 841)
Nature of the test: LTEA_HepaRG_CASP8: Life Technologies and Expression Analysis (LTEA) Assay for cysteine-aspartic acid protease (CASP8) using HepaRG (AID 2283480). The gist of the method:
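HepaRG, 48 h exposure, duplicate wells; 8 conc, half-log from 100 uM, 0.5% DMSO. Serum-free induction medium. CASP8 mRNA by TaqMan qRT-PCR, norm. ACTB/GAPDH/POLR2A; gain/loss fitted vs DMSO.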

Read-out in test [4]: Cytochrome P450 (CYP2B6), CYP2B6 (gene 1555)
In words: LTEA_HepaRG_CYP2B6: Life Technologies and Expression Analysis (LTEA) Assay for Cytochrome P450 (CYP2B6) using HepaRG (AID 2283481). An outline of the steps: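 Read-out is CYP2B6 mRNA by TaqMan qRT-PCR, normalized to three housekeeping genes and fitted bidirectionally against 0.5% DMSO baseline. Human HepaRG cells received test chemicals for 48 h, top concentration 100 uM, half-log dilutions.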

Read-out in test [5]: Cytochrome P450 2C19 (Homo sapiens) (UniProt P33261)
Nature of the test: LTEA_HepaRG_CYP2C19: Life Technologies and Expression Analysis (LTEA) Assay for CYP2C19 using HepaRG (AID 2283482). An outline of the steps:
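HepaRG, 48 h chemical exposure, 8-pt half-log series from 100 uM in 0.5% DMSO, duplicates. Readout: CYP2C19 mRNA by TaqMan qRT-PCR, housekeeping-normalized. Bidirectional fit vs DMSO baseline; phenobarbital 1mM as induction control.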

Read-out in another test: CYP2C8 (gene 1558)
Nature of the test: LTEA_HepaRG_CYP2C8: Life Technologies and Expression Analysis (LTEA) Assay for CYP2C8 using HepaRG (AID 2283483). An outline of the steps:
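CYP2C8 mRNA induction or loss, by qRT-PCR normalized to ACTB/GAPDH/POLR2A, is read in HepaRG cells after 48 h treatment. Concentrations run from 100 uM down in half-log dilutions, with 0.5% DMSO as vehicle and baseline.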

Read-out in a further test: CYP2C9 (gene 1559)
Nature of the test: LTEA_HepaRG_CYP2C9: Life Technologies and Expression Analysis (LTEA) Assay for CYP2C9 using HepaRG (AID 2283484). An outline of the steps:
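Cells plated 48 h, switched to serum-free induction medium, then treated in duplicate for 48 h at eight concentrations (max 100 uM, 0.5% DMSO). RNA then analysed by qRT-PCR for CYP2C9; curves fitted in both directions relative to DMSO.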

Read-out in the next test: CYP4A11 (gene 1579)
Nature of the test: LTEA_HepaRG_CYP4A11: Life Technologies and Expression Analysis (LTEA) Assay for CYP4A11 using HepaRG (AID 2283486). The gist of the method:
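CYP4A11 transcript levels were quantified by TaqMan qRT-PCR after HepaRG human liver cells were treated for 48 hours with test chemicals (top 100 uM, half-log dilutions, 0.5% DMSO). Gain or loss of signal was fitted relative to DMSO.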

Read-out in test [6]: Cytochrome P450 3A4 (Homo sapiens) (UniProt P08684)
In words: LTEA_HepaRG_CYP3A4: Life Technologies and Expression Analysis (LTEA) Assay for CYP3A4 using HepaRG (AID 2283487). The gist of the method: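 HepaRG, 48 h exposure, 8-pt CRC from 100 uM (half-log), 0.5% DMSO, duplicates; serum-free induction medium. Readout: CYP3A4 mRNA, qRT-PCR, ACTB/GAPDH/POLR2A normalization. Bidirectional fit vs DMSO.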

Read-out in test [7]: DNA damage-inducible transcript 3 (DDIT3), DDIT3 (gene 1649)
In words: LTEA_HepaRG_DDIT3: Life Technologies and Expression Analysis (LTEA) Assay for DNA damage-inducible transcript 3 (DDIT3) using HepaRG (AID 2283488). The gist of the method: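 HepaRG plated 48 h, switched to serum-free induction medium, dosed 48 h (100 uM top, half-log, 8 pts, 0.5% DMSO, n=2); RNA isolated; DDIT3 by qRT-PCR; bidirectional curve fit vs DMSO.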

Read-out in test [8]: Early growth response protein 1 (EGR1) transcription factor, EGR1 (gene 1958)
Nature of the test: LTEA_HepaRG_EGR1: Life Technologies and Expression Analysis (LTEA) Assay for Early growth response protein 1 (EGR1) transcription factor using HepaRG (AID 2283490). The gist of the method: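 Read-out is EGR1 mRNA level by qRT-PCR, normalized to three housekeeping genes and analysed for gain or loss of signal against 0.5% DMSO. Source cells: human HepaRG, treated 48 h at up to 100 uM in half-log dilutions.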

Read-out in test [9]: Ezrin (EZR), EZR (gene 7430)
Nature of the test: LTEA_HepaRG_EZR: Life Technologies and Expression Analysis (LTEA) Assay for Ezrin (EZR) using HepaRG (AID 2283491). An outline of the steps:
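Read-out is EZR transcript level by qRT-PCR, normalized to three housekeeping genes and fitted bidirectionally against the DMSO control. Human HepaRG cells received test chemicals for 48 h at eight half-log concentrations up to 100 uM in 0.5% DMSO.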

Read-out in test [10]: Cytochrome P450 3A7 (Homo sapiens) (UniProt P24462)
In words: LTEA_HepaRG_CYP3A7: Life Technologies and Expression Analysis (LTEA) Assay for CYP3A7 using HepaRG (AID 2283492). An outline of the steps: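 CYP3A7 transcript levels were read by TaqMan qRT-PCR on Fluidigm arrays after 48 h chemical exposure of human HepaRG cells, with housekeeping-gene normalisation. Eight half-log concentrations up to 100 uM in 0.5% DMSO were tested in duplicate.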

Read-out in a further test: CYP3A5 (gene 1577)
Nature of the test: LTEA_HepaRG_CYP3A5: Life Technologies and Expression Analysis (LTEA) Assay for CYP3A5 using HepaRG (AID 2283493). The gist of the method:
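HepaRG plated 48 h, switched to serum-free induction medium, chemicals added 48 h (max 100 uM, half-log, 0.5% DMSO). RNA isolated; CYP3A5 by TaqMan qRT-PCR. Gain/loss vs DMSO.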

Read-out in test [11]: Fatty Acid-Binding Protein 1 (FABP1), FABP1 (gene 2168)
In words: LTEA_HepaRG_FABP1: Life Technologies and Expression Analysis (LTEA) Assay for Fatty Acid-Binding Protein 1 (FABP1) using HepaRG (AID 2283494). An outline of the steps:
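HepaRG, 48 h post-plating switched to serum-free induction medium, then dosed 48 h (duplicate, 8 pts, ≤100 uM, 0.5% DMSO). RNA → Fluidigm TaqMan qRT-PCR, FABP1 normed to ACTB/GAPDH/POLR2A. Bidirectional curve fit vs DMSO.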

Read-out in test [12]: Cytochrome P450 4A22 (Homo sapiens) (UniProt Q5TCH4)
Nature of the test: LTEA_HepaRG_CYP4A22: Life Technologies and Expression Analysis (LTEA) Assay for Cytochrome P450 4A22 (CYP4A22) using HepaRG (AID 2283495). The gist of the method: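 HepaRG, 48 h post-plating -> serum-free induction medium; dosed 48 h, duplicate, 8 conc. (100 uM top, half-log), 0.5% DMSO. Readout: CYP4A22 mRNA by qRT-PCR, ACTB/GAPDH/POLR2A normalization; gain/loss fit relative to DMSO.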

Read-out in test [13]: Cytochrome P450 7A1 (Homo sapiens) (UniProt P22680)
In words: LTEA_HepaRG_CYP7A1: Life Technologies and Expression Analysis (LTEA) Assay for Cytochrome P450 7A1 (CYP7A1) using HepaRG (AID 2283496). An outline of the steps:
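HepaRG cells plated 48 h, then switched to serum-free induction medium and exposed in duplicate for 48 h to 8-point half-log series from 100 uM in 0.5% DMSO. CYP7A1 mRNA by qRT-PCR (TaqMan), normalized to ACTB/GAPDH/POLR2A; bidirectional fit versus DMSO.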

Read-out in test [14]: Glutathione S-Transferase (GSTA2), GSTA2 (gene 2939)
Nature of the test: LTEA_HepaRG_GSTA2: Life Technologies and Expression Analysis (LTEA) Assay for Glutathione S-Transferase (GSTA2) using HepaRG (AID 2283497). The gist of the method:
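HepaRG, 48 h dosing, 8-pt half-log CRC from 100 uM, 0.5% DMSO vehicle, n=2; RNA → Fluidigm TaqMan qRT-PCR; GSTA2 vs ACTB/GAPDH/POLR2A; gain/loss fit vs DMSO.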

Read-out in test [15]: Pro-epidermal growth factor (Homo sapiens) (UniProt P01133)
In words: LTEA_HepaRG_EGF: Life Technologies and Expression Analysis (LTEA) Assay for Epidermal growth factor (EGF) using HepaRG (AID 2283489). An outline of the steps: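 qRT-PCR readout of EGF transcript after 48 h chemical exposure of HepaRG cells; eight concentrations from 100 uM down in half-log steps, duplicate wells, 0.5% DMSO vehicle. Bidirectional curve fitting against DMSO baseline.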

Read-out in another test: CYP2E1 (gene 1571)
In words: LTEA_HepaRG_CYP2E1: Life Technologies and Expression Analysis (LTEA) Assay for CYP2E1 using HepaRG (AID 2283485). An outline of the steps: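 Human liver line HepaRG, plated 48 h, then serum-free induction medium + chemical x 48 h; 8-pt CRC from 100 uM, half-log, 0.5% DMSO, n=2. Readout: CYP2E1 mRNA qRT-PCR vs ACTB/GAPDH/POLR2A; bidirectional fit vs DMSO.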

Sequence of Cytochrome P450 3A4 (Homo sapiens) (P08684 whole entry, looked up): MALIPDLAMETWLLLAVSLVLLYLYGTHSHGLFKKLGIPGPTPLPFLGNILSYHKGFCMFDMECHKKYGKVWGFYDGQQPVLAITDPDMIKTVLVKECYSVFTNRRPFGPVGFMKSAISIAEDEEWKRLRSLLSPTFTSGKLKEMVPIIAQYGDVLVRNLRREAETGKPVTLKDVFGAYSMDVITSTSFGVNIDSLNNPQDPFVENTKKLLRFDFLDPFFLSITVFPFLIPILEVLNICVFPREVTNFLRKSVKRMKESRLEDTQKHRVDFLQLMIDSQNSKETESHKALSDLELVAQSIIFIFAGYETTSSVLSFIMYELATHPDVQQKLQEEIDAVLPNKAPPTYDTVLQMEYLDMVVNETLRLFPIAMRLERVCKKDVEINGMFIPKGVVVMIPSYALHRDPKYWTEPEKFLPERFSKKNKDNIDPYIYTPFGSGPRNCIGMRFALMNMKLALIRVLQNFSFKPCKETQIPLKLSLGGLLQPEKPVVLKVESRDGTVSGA
Sequence of Cytochrome P450 3A7 (Homo sapiens) (P24462 whole entry, looked up): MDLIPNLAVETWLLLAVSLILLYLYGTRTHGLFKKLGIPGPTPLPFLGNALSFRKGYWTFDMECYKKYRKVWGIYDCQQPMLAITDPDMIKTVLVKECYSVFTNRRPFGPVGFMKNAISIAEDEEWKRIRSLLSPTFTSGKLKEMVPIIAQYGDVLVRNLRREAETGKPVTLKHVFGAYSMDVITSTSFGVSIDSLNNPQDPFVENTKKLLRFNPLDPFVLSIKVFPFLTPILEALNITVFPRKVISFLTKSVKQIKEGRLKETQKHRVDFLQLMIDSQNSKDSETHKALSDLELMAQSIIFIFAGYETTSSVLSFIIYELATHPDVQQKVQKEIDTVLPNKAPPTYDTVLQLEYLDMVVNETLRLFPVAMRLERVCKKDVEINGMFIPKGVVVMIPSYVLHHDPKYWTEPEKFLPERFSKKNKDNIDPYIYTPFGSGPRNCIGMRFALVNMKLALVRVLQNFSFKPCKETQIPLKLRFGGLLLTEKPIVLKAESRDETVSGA
Sequence of Cytochrome P450 2C19 (Homo sapiens) (P33261 whole entry, looked up): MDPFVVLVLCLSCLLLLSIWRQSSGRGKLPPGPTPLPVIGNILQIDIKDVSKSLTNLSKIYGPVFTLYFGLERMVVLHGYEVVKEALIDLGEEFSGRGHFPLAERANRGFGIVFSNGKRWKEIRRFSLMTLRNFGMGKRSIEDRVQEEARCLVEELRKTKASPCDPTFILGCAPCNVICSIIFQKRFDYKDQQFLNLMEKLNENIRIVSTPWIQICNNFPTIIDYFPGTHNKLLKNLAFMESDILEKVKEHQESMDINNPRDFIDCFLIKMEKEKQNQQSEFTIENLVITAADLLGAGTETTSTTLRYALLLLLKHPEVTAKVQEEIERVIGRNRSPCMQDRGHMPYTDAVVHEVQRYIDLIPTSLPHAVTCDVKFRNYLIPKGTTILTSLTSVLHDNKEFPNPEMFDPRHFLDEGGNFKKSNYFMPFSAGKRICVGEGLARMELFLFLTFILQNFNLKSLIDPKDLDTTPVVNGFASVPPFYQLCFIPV

Regarding `CC(=O)S[C@H](C(=O)N[C@H]1Cc2ccccc2[C@H]2CCC[C@@H](C(=O)O)N2C1=O)C(C)C`, the outcome (in [1]; in test [2]; in test [3]; in [4]; in test [5]; in the test with CYP2C8 (gene 1558)) was inactive. The molecule was called inactive (with CYP2C9 (gene 1559); in the test with CYP4A11 (gene 1579); in test [6]; in test [7]; in test [8]; in [9]). In addition, the result (in test [10]; in the test with CYP3A5 (gene 1577); in [11]; in [12]; in [13]; in [14]) was inactive.
In the case of `CN(C)C(=O)NC1(c2ccccc2)CCN(CC[C@@]2(c3ccc(F)c(F)c3)CN(C(=O)c3ccccc3)CCO2)CC1`, the outcome (in test [1]; in test [3]; in test [4]; in the test with CYP2C8 (gene 1558); in the test with CYP2C9 (gene 1559); in test [15]) was inactive. Moreover, the outcome (in test [8]; in test [9]; with CYP3A5 (gene 1577); in test [11]; in [13]; in test [14]) was inactive. The AC50 in test [2] was 47 µM (active); in [5] it was 2.65 µM (active); with CYP4A11 (gene 1579), 47 µM (active); in test [6] it was 2.69 µM (active); in [7], 56.6 µM (active); in [10] it was 2.8 µM (active).
Take `COC(=O)[C@H]1[C@H]2C[C@@H]3c4[nH]c5cc(OC)ccc5c4CCN3C[C@H]2C[C@@H](OC(=O)c2cc(OC)c(OC)c(OC)c2)[C@@H]1OC`: the molecule was called inactive in [1] and in test [3]. In addition, the AC50 was 9.74 µM (active) in test [2]; 61.7 µM (active) in test [4]; 63.4 µM (active) in test [5]; 63.5 µM (active) with CYP2C8 (gene 1558); 60.9 µM (active) with CYP2C9 (gene 1559); 49.3 µM (active) with CYP2E1 (gene 1571). The AC50 in [7] was 55.1 µM (active); in test [8], 64.2 µM (active); in test [9], 8.38 µM (active); in test [14], 60.1 µM (active).
Regarding `CCCCCCCC(=O)OC`, the call (in test [1]; in test [2]; in test [3]; in test [4]; in test [5]; in the test with CYP2C9 (gene 1559)) was inactive. The molecule was called inactive (in the test with CYP4A11 (gene 1579); in [6]; in test [7]; in test [15]; in [8]; in test [9]). The call (in test [10]; with CYP3A5 (gene 1577); in test [11]; in [12]; in test [13]; in test [14]) was inactive. In addition, the AC50 in the test with CYP2C8 (gene 1558) is 12 µM (active).
